6 compounds from PubChem BioAssay (NCI) can be followed below.

“And” between values parts separate entries of the source, which are not always exact repeats. Equal entries are not always repeated. Compounds without any hit were thinned out: in the full panel of roughly 83,000, 20% have a hit.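 The test compound was applied at a single concentration to cells in 96-well plates for 48 hours, and percent growth was recorded.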 The source made the active and inactive calls. The calls were made as follows: active = growth percent below 10; inactive = the rest.

Holding throughout (test): NCI-60 one-dose screen, 48 h (100 = growth as untreated, 0 = no growth, -100 = all killed)
What all share (conditions): 10 µM

Experiment [1] deals with NCI-H23 lung.
For experiment [2], the system named is NCI-H226 lung.
Experiment [3] relates to NCI-H322M lung.
The subject of experiment [4] is HOP-62 NSCLC.
In experiment [5] the test system is NCI-H460 lung.
For experiment [6], the system named is HOP-92 NSCLC.
In experiment [7] the test system is NCI-H522 lung.
Experiment [8] deals with A549/ATCC NSCLC.
In experiment [9] the test system is 786-0 renal.
The test system of experiment [10] is COLO 205 colon.
In experiment [11] the test system is DU-145 prostate.
Experiment [12] has as its system K-562 leukemia.
Experiment [13] has as its system MALME-3M melanoma.
For experiment [14], the system named is MDA-MB-231 breast.
Experiment [15] concerns RXF 393 renal.
Experiment [16] deals with SF-268 CNS.
The subject of experiment [17] is SF-295 CNS.
The subject of experiment [18] is SF-539 CNS.
For experiment [19], the system named is UACC-257 melanoma.
Experiment [20] has as its system M14 melanoma.

Turning to `O=c1[nH]c2ccccc2n1C1CCN(CCCC(c2ccc(F)cc2)c2ccc(F)cc2)CC1`, the growth in experiment [1] is 59.8% (inactive) and 38% (inactive); in [2] it was 92.1% (inactive) and 61.6% (inactive); in experiment [3], 64.2% (inactive) and 67.5% (inactive); in experiment [4], 84% (inactive) and -30.2% (active); in [5] it was -0.452% (active) and 2.65% (active); in experiment [6] it was -42.3% (active) and 27.1% (inactive). The growth was 62.3% (inactive) and 33.6% (inactive) in experiment [7]; 39.5% (inactive) and 10.9% (inactive) in [8]; -43.7% (active) and -57.1% (active) in [9]; -50.3% (active) and -70.3% (active) in experiment [10]; 56.7% (inactive) and 53.3% (inactive) in [11]; -62.4% (active) and -55.3% (active) in experiment [12]. Besides, the growth in [13] is -8.01% (active) and -56.3% (active); in experiment [14], 40% (inactive) and 45.2% (inactive); in experiment [15], 52.9% (inactive) and -40.4% (active); in [16], 23.6% (inactive) and 70.8% (inactive); in experiment [17], 6.63% (active) and 25.3% (inactive); in [18], 77.3% (inactive) and -66.9% (active). Further, the growth in experiment [19] is -27.7% (active) and 24.7% (inactive); in [20], 14.9% (inactive).
Turning to `[Cl][Hg][c]1ccc(Cl)s1`, the growth in experiment [1] is 51.1% (inactive); in experiment [2] it was 50.1% (inactive); in experiment [3], 91.3% (inactive); in experiment [4], 87.8% (inactive); in experiment [5], 83.7% (inactive); in experiment [6] it was -70% (active). Besides, the growth is -98.1% (active) in experiment [7]; 97.2% (inactive) in [8]; -54.5% (active) in experiment [9]; -81.2% (active) in [10]; 62.5% (inactive) in [11]; -0.908% (active) in experiment [12]. The growth is -69.8% (active) in experiment [13]; -47.2% (active) in experiment [14]; -90% (active) in experiment [15]; 25.2% (inactive) in [16]; 100% (inactive) in experiment [17]; -3.52% (active) in [18]. Besides, the growth in [19] is 16.4% (inactive); in [20], -54.5% (active).
For the compound `COc1ccc(/C=C\[N+](=O)[O-])cc1OC`, the growth was 83.9% (inactive) and 65.5% (inactive) in experiment [1]; 101% (inactive) and 77.5% (inactive) in [2]; 129% (inactive) and 90.2% (inactive) in experiment [3]; 107% (inactive) and 88% (inactive) in experiment [4]; 45.6% (inactive) and 63.3% (inactive) in [5]; 92.8% (inactive) and 82.3% (inactive) in [6]. For the same compound, the growth in experiment [7] is 80.6% (inactive) and 75.6% (inactive); in [8], 67.9% (inactive) and 68.7% (inactive); in [9], 96.4% (inactive) and 47.9% (inactive); in experiment [10] it was 76.5% (inactive) and 64.5% (inactive); in experiment [11], 60.5% (inactive) and 59.3% (inactive); in experiment [12], 69.7% (inactive) and 27.5% (inactive). In addition, the growth in experiment [13] was 155% (inactive) and 105% (inactive); in experiment [14], 91.4% (inactive) and 68.9% (inactive); in [15], 4.99% (active) and -51.1% (active); in experiment [16], 73.8% (inactive) and 70.3% (inactive); in [17], 60.6% (inactive) and 85.3% (inactive); in [18] it was 88.1% (inactive) and 59.3% (inactive). For the same compound, the growth is 33.8% (inactive) and 73% (inactive) in [19]; 75.6% (inactive) and 42.5% (inactive) in experiment [20].
Consider `COc1ccc2c(ccc3oc([N+](=O)[O-])cc32)c1`, for which the growth in [1] is -9.56% (active); in experiment [2], -4.88% (active); in experiment [3], -10.7% (active); in experiment [4], -4.6% (active); in [5], -3.44% (active); in [6], 10.8% (inactive). Besides, the growth is -52% (active) in experiment [7]; 0.82% (active) in [8]; -2.34% (active) in experiment [9]; -76.3% (active) in experiment [10]; 0.495% (active) in experiment [11]; 0.428% (active) in experiment [12]. Further, the growth is -55% (active) in experiment [13]; -20.3% (active) in experiment [14]; -64.3% (active) in experiment [15]; -6.08% (active) in [16]; -0.437% (active) in [17]; -18.7% (active) in experiment [18]. The figures for the growth in [19] and in [20] were -56.9% (active) and -40.2% (active), respectively.
As for `CC(C)c1cc([N+](=O)[O-])cc([N+](=O)[O-])c1O`, the growth in experiment [1] is 102% (inactive); in [2], 102% (inactive); in experiment [3], 112% (inactive); in [4], 98.5% (inactive); in [5], 105% (inactive); in experiment [6] it was 75.1% (inactive). In addition, the growth is 103% (inactive) in experiment [7]; 103% (inactive) in experiment [8]; 101% (inactive) in [9]; 105% (inactive) in experiment [10]; 110% (inactive) in [11]; 119% (inactive) in [12]. In addition, the growth is 137% (inactive) in [13]; 99.7% (inactive) in [14]; 102% (inactive) in experiment [15]; 102% (inactive) in experiment [16]; 99% (inactive) in [17]; 101% (inactive) in experiment [18]. Besides, the growth in experiment [19] is 115% (inactive); in experiment [20] it was 99.7% (inactive).
As for `O=C1C(=O)c2ccccc2-c2ccccc21`, the growth was -54.3% (active) in experiment [1]; -88.3% (active) in experiment [2]; 101% (inactive) in [3]; -70% (active) in experiment [4]; 3.18% (active) in [5]; -87.7% (active) in experiment [6]. Further, the growth in experiment [7] was -58.5% (active); in experiment [8] it was -47.9% (active); in experiment [9] it was -88.2% (active); in [10], -63.5% (active); in experiment [11] it was -100% (active); in experiment [12] it was -37.4% (active). The growth was -93.6% (active) in [13]; -39% (active) in [14]; -93.2% (active) in experiment [15]; -88.7% (active) in experiment [16]; -97.4% (active) in experiment [17]; -92.7% (active) in [18]. Besides, the growth in [19] was -95.6% (active); in [20], -83.8% (active).
